From the supplement of paper PMC6555819

Each sequence was assayed on RARa homodimer (NR concentration 270 nM) (assay: PBM binding z-score (relative to random genomic background probes); higher = stronger binding; sequences stand for … in GC…GCGATTGACAGCGTAGAATGAAGG).
Procedure, shortened: (§1)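 Antibodies against each partner of ligand-free nuclear receptor dimers (one per run) detected binding on custom Agilent 4×180K protein-binding microarrays after 1 h incubation. The double-stranded probes had 34-nt variable regions carrying direct-repeat seeds, single-nucleotide variants, half-site ablations and random human genomic background sequences. Binding z-scores, from regression-normalized fluorescence, use the random background probes as reference.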

**Q.** How did the PBM binding z-score turn out when TCAGACAGGTGAAGCTAACTCAGGTACGCAGTCG was run?
**A.** 0.225

**Q.** For TAGCCTTGGTCATGCGGGCCAGTATAGTGTCGGC, which PBM binding z-score is on record?
**A.** -1.23

**Q.** GTACCAAGGTGAATAGGTCGTTAATGAGTAGGCG was tested. Which PBM binding z-score did it give?
**A.** 0.00305

**Q.** Which PBM binding z-score does the source give for GCTTGTAGATCAACGTTAAGAAAGACTAAGCTAA here?
**A.** -0.208

**Q.** Which PBM binding z-score does the source give for TCTTGTAGATCAAAGGGTAAGAAAGCCGAAGCCT here?
**A.** -0.0812

**Q.** For GCTGATAGGTCAACTGATGGTCAGCTAAAGCTCG, which PBM binding z-score is on record?
**A.** 1.39

**Q.** Which PBM binding z-score does the source give for CATACAGGGTCAGCTAGGGCAGAGTAGGGACGGC here?
**A.** 0.618

**Q.** AGTCAAAGTTCAGGACGATGTAACGTAAAGCACG was tested. Which PBM binding z-score did it give?
**A.** 0.666

**Q.** Which PBM binding z-score does the source give for TCTAGTTGGTCACGGTGGTCACACACGACGGGTA here?
**A.** -0.155

**Q.** How did the PBM binding z-score turn out when CCGACTGGGGCAAGGTTGCCATAACGCACAGCCA was run?
**A.** -0.394

**Q.** How did the PBM binding z-score turn out when CCTAGCGGGCCAGGGTCACTCAAGCATTTCGCTT was run?
**A.** -0.206

**Q.** With AGAATGAGGTTGTACGTAGATCAGGGAAGAAAGT as the sequence, how does the PBM binding z-score read?
**A.** 0.476

**Q.** With AGAATGAGGTTATACGTACATCAGGGAAGAAAGT as the sequence, how does the PBM binding z-score read?
**A.** 0.483

**Q.** Which PBM binding z-score does the source give for TGGAGTAGGTTAGGGGCATTCAGAATGGCGTCGA here?
**A.** 0.935

**Q.** For CCTACTGGGCCATTCAGAGGCCATTGATCATATG, which PBM binding z-score is on record?
**A.** -0.498

**Q.** How did the PBM binding z-score turn out when ATATGTAGGTTACGGGTCATTCAGGTTGGTTCGC was run?
**A.** 1.28

**Q.** For TCGAGTAGGTTAGGGGTATTCAGAATGGCGTCGA, which PBM binding z-score is on record?
**A.** 0.176

**Q.** CCTAGTTCGTCAAGGTCACACACGCTATAGGTAC was tested. Which PBM binding z-score did it give?
**A.** 2.49

**Q.** TCTTTTAGTTGATTAGGGCAACCGAAACAGCGGA was tested. Which PBM binding z-score did it give?
**A.** 1.25

**Q.** GCTAGCAGGGCATTTGGGTCACTCAATGACGGGC was tested. Which PBM binding z-score did it give?
**A.** -0.58

**Q.** Which PBM binding z-score does the source give for TGAATGAGGTTATAAGATCGGGGAACGTTGCAAA here?
**A.** -0.252

**Q.** For CGTCCCAGGTCAGAGAGGTCAGTGAATGCCGAGT, which PBM binding z-score is on record?
**A.** 0.426

**Q.** Which PBM binding z-score does the source give for CAAACTAGGGCAAAGGTCAAAGTCGAGCCAACCA here?
**A.** 1.54

**Q.** Which PBM binding z-score does the source give for CGAACTAGGTCATTGACGGGACAGTGAATAGTAA here?
**A.** 0.192

**Q.** Which PBM binding z-score does the source give for TCTTGTAGATCAACAGGCGGTTAAGAAAGATCGA here?
**A.** -0.0268

**Q.** ACTATTAGGTGACTTAGGGCAACCGATACGACGC was tested. Which PBM binding z-score did it give?
**A.** 1

**Q.** Which PBM binding z-score does the source give for TCTGCTACGTCAGTTGGTCAGCTAACGAGCTGCC here?
**A.** -1.96

**Q.** CTCGAAAGGTCGTGCTCAAGTGAGTATACCAAAC was tested. Which PBM binding z-score did it give?
**A.** -0.14

**Q.** TAGCCTAGGTCATTCAGGGGCCAGGATAGAAAGC was tested. Which PBM binding z-score did it give?
**A.** -0.579

**Q.** For CCTCGGAGGACAACAGGAGGTGAGAGCTGCCAGA, which PBM binding z-score is on record?
**A.** -0.132

**Q.** For ACAGACAGGTGAGTGAAGGTAATTCAGCTGGACG, which PBM binding z-score is on record?
**A.** -0.0883

**Q.** With CTACCAAGGTGAACAAGCTCGTTGATTACTATTC as the sequence, how does the PBM binding z-score read?
**A.** 0.281

**Q.** With TAGCCTAGGTAATGCGGGCCAGTATAGTGTCGGC as the sequence, how does the PBM binding z-score read?
**A.** -1.12

**Q.** Which PBM binding z-score does the source give for CCTCGGAGGACAAAAGGAGGTCAGAGCTGCCAGA here?
**A.** 0.515

**Q.** For GCTTGTAGAGCAAGGTTAAGAAAGACTAAGCTAA, which PBM binding z-score is on record?
**A.** -0.213

**Q.** TCATATAGGTAAAAGGAGAAAGTCGGTGTGGTAA was tested. Which PBM binding z-score did it give?
**A.** 1.29

**Q.** How did the PBM binding z-score turn out when TCTAGCAGGCCAGAGGTTCACTCAAGAGGTACGG was run?
**A.** -0.904

**Q.** How did the PBM binding z-score turn out when TCGAGTAGGTTCGGGGCATTCAGAATGGCGTCGA was run?
**A.** -1.08

**Q.** Which PBM binding z-score does the source give for TCTATTAGTTGATTAGGGCAACCTAAACAGCGGA here?
**A.** 1.09

**Q.** For ATACCAAAGTGATCGTGAGGTCGTTGATACTAAC, which PBM binding z-score is on record?
**A.** 0.386

Each sequence was assayed on RARb:RXRa (NR concentration 270 nM, RXRa partner concentration 90 nM) in the same assay as above.
Procedure, shortened: as §1

**Q.** How did the PBM binding z-score turn out when TCAGACAGGTGAAGCTAACTCAGGTACGCAGTCG was run?
**A.** 0.749

**Q.** Which PBM binding z-score does the source give for TAGCCTTGGTCATGCGGGCCAGTATAGTGTCGGC here?
**A.** 0.534

**Q.** For GTACCAAGGTGAATAGGTCGTTAATGAGTAGGCG, which PBM binding z-score is on record?
**A.** 1.91

**Q.** GCTTGTAGATCAACGTTAAGAAAGACTAAGCTAA was tested. Which PBM binding z-score did it give?
**A.** -0.508

**Q.** For TCTTGTAGATCAAAGGGTAAGAAAGCCGAAGCCT, which PBM binding z-score is on record?
**A.** 0.507

**Q.** How did the PBM binding z-score turn out when GCTGATAGGTCAACTGATGGTCAGCTAAAGCTCG was run?
**A.** 4.48

**Q.** With CATACAGGGTCAGCTAGGGCAGAGTAGGGACGGC as the sequence, how does the PBM binding z-score read?
**A.** 4.28

**Q.** For AGTCAAAGTTCAGGACGATGTAACGTAAAGCACG, which PBM binding z-score is on record?
**A.** 4.17

**Q.** Which PBM binding z-score does the source give for TCTAGTTGGTCACGGTGGTCACACACGACGGGTA here?
**A.** 1.93

**Q.** Which PBM binding z-score does the source give for CCGACTGGGGCAAGGTTGCCATAACGCACAGCCA here?
**A.** 0.641

**Q.** For CCTAGCGGGCCAGGGTCACTCAAGCATTTCGCTT, which PBM binding z-score is on record?
**A.** 2.53

**Q.** With AGAATGAGGTTGTACGTAGATCAGGGAAGAAAGT as the sequence, how does the PBM binding z-score read?
**A.** 0.142

**Q.** AGAATGAGGTTATACGTACATCAGGGAAGAAAGT was tested. Which PBM binding z-score did it give?
**A.** 1.5

**Q.** TGGAGTAGGTTAGGGGCATTCAGAATGGCGTCGA was tested. Which PBM binding z-score did it give?
**A.** 1.6

**Q.** With CCTACTGGGCCATTCAGAGGCCATTGATCATATG as the sequence, how does the PBM binding z-score read?
**A.** 0.712

**Q.** How did the PBM binding z-score turn out when ATATGTAGGTTACGGGTCATTCAGGTTGGTTCGC was run?
**A.** 2.92

**Q.** For TCGAGTAGGTTAGGGGTATTCAGAATGGCGTCGA, which PBM binding z-score is on record?
**A.** 0.589

**Q.** CCTAGTTCGTCAAGGTCACACACGCTATAGGTAC was tested. Which PBM binding z-score did it give?
**A.** 4.37

**Q.** For TCTTTTAGTTGATTAGGGCAACCGAAACAGCGGA, which PBM binding z-score is on record?
**A.** 1.79

**Q.** Which PBM binding z-score does the source give for GCTAGCAGGGCATTTGGGTCACTCAATGACGGGC here?
**A.** 1.76

**Q.** Which PBM binding z-score does the source give for TGAATGAGGTTATAAGATCGGGGAACGTTGCAAA here?
**A.** 1.08

**Q.** CGTCCCAGGTCAGAGAGGTCAGTGAATGCCGAGT was tested. Which PBM binding z-score did it give?
**A.** 4.48

**Q.** With CAAACTAGGGCAAAGGTCAAAGTCGAGCCAACCA as the sequence, how does the PBM binding z-score read?
**A.** 5.15

**Q.** For CGAACTAGGTCATTGACGGGACAGTGAATAGTAA, which PBM binding z-score is on record?
**A.** 3.63

**Q.** Which PBM binding z-score does the source give for TCTTGTAGATCAACAGGCGGTTAAGAAAGATCGA here?
**A.** -0.0147

**Q.** Which PBM binding z-score does the source give for ACTATTAGGTGACTTAGGGCAACCGATACGACGC here?
**A.** 1.31

**Q.** How did the PBM binding z-score turn out when TCTGCTACGTCAGTTGGTCAGCTAACGAGCTGCC was run?
**A.** -0.0758

**Q.** Which PBM binding z-score does the source give for CTCGAAAGGTCGTGCTCAAGTGAGTATACCAAAC here?
**A.** 3.97

**Q.** For TAGCCTAGGTCATTCAGGGGCCAGGATAGAAAGC, which PBM binding z-score is on record?
**A.** 3.97

**Q.** CCTCGGAGGACAACAGGAGGTGAGAGCTGCCAGA was tested. Which PBM binding z-score did it give?
**A.** 1.13

**Q.** ACAGACAGGTGAGTGAAGGTAATTCAGCTGGACG was tested. Which PBM binding z-score did it give?
**A.** 0.49

**Q.** With CTACCAAGGTGAACAAGCTCGTTGATTACTATTC as the sequence, how does the PBM binding z-score read?
**A.** 1.41

**Q.** TAGCCTAGGTAATGCGGGCCAGTATAGTGTCGGC was tested. Which PBM binding z-score did it give?
**A.** -0.447

**Q.** How did the PBM binding z-score turn out when CCTCGGAGGACAAAAGGAGGTCAGAGCTGCCAGA was run?
**A.** 2.39

**Q.** For GCTTGTAGAGCAAGGTTAAGAAAGACTAAGCTAA, which PBM binding z-score is on record?
**A.** 0.514

**Q.** TCATATAGGTAAAAGGAGAAAGTCGGTGTGGTAA was tested. Which PBM binding z-score did it give?
**A.** 0.195

**Q.** Which PBM binding z-score does the source give for TCTAGCAGGCCAGAGGTTCACTCAAGAGGTACGG here?
**A.** 0.468

**Q.** TCGAGTAGGTTCGGGGCATTCAGAATGGCGTCGA was tested. Which PBM binding z-score did it give?
**A.** 0.221

**Q.** How did the PBM binding z-score turn out when TCTATTAGTTGATTAGGGCAACCTAAACAGCGGA was run?
**A.** 1.14

**Q.** ATACCAAAGTGATCGTGAGGTCGTTGATACTAAC was tested. Which PBM binding z-score did it give?
**A.** 0.514
